Test results: article PMC7862700, “An all-to-all approach to the identification of sequence-specific readers for epigenetic DNA modifications on cytosine”

Key:
Test in all cases: DAPPL (digital affinity profiling via proximity ligation, sequencing); 10 mM Tris-HCl pH 7.5, 50 mM NaCl, 1 mM DTT, 4% glycerol, room temperature, 30 min; GST-TFs on glutathione beads, 16-mer random dsDNA library, 0.1% formaldehyde crosslink after washing; high values mean tight binding
FLI1 = molecular target: T1, FLI1 (Homo sapiens, UniProt Q01543 1-452); details: protein: recombinant; tags: N-terminal GST; dsDNA, one strand shown
T1 sequence: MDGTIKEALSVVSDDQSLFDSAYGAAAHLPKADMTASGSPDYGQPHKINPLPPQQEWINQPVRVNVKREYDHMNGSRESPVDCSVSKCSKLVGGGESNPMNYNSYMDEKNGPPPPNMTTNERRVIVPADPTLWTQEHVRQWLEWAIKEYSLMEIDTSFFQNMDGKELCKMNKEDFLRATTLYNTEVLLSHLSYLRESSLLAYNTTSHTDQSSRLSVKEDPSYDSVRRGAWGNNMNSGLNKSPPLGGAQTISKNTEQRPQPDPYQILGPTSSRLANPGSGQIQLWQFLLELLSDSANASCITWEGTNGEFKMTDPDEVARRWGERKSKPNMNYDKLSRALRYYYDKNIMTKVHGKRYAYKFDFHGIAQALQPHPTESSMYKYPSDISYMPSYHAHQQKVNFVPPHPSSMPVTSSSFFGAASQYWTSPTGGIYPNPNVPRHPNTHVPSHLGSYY
Outline: (§1)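 Binding signal is defined as a hexamer's read frequency for one factor over its frequency for the tag-only sample. To obtain reads, GST-fused human transcription factors were expressed in yeast, captured on glutathione beads, barcoded with DNA and pooled with that sample. Pools met 200 nmole of a 16-mer random double-stranded DNA library in Tris/NaCl/DTT/glycerol buffer for 30 min at room temperature before washing, 0.1% formaldehyde crosslinking, proximity ligation (BsaI/T4 ligase, 1 h, 37 °C), PCR and Illumina NextSeq500 sequencing.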

ELK1 = molecular target: T2, ELK1 (Homo sapiens, UniProt P19419 1-428); details: protein: recombinant; tags: N-terminal GST; dsDNA, one strand shown
T2 sequence: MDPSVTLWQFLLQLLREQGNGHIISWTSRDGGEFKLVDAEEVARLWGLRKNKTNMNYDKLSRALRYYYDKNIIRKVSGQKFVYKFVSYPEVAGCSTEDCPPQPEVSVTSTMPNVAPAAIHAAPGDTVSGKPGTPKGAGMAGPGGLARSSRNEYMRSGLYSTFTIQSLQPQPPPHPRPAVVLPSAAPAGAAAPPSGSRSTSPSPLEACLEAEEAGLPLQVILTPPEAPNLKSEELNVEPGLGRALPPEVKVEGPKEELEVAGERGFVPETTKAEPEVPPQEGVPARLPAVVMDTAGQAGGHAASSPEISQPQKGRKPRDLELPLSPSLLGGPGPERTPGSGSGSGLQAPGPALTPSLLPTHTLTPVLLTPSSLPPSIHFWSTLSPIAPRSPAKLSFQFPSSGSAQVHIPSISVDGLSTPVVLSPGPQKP
Outline: as §1

GABPA = molecular target: T3, GABPA (Homo sapiens, UniProt Q06546 1-454); details: protein: recombinant; tags: N-terminal GST; dsDNA, one strand shown
T3 sequence: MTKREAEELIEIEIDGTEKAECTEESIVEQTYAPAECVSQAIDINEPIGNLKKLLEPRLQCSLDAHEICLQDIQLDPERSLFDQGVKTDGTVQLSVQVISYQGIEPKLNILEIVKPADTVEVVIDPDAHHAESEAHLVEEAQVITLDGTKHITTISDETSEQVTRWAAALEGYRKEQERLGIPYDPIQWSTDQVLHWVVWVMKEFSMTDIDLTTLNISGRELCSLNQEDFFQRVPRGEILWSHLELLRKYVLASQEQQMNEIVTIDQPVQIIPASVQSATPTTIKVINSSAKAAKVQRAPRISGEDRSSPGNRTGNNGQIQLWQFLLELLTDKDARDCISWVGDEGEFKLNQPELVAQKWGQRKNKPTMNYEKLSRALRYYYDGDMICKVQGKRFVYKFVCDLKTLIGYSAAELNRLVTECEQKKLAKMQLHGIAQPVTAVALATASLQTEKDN
Outline: as §1

ERG = molecular target: T4, ERG (Homo sapiens, UniProt P11308 1-479); details: protein: recombinant; tags: N-terminal GST; dsDNA, one strand shown
T4 sequence: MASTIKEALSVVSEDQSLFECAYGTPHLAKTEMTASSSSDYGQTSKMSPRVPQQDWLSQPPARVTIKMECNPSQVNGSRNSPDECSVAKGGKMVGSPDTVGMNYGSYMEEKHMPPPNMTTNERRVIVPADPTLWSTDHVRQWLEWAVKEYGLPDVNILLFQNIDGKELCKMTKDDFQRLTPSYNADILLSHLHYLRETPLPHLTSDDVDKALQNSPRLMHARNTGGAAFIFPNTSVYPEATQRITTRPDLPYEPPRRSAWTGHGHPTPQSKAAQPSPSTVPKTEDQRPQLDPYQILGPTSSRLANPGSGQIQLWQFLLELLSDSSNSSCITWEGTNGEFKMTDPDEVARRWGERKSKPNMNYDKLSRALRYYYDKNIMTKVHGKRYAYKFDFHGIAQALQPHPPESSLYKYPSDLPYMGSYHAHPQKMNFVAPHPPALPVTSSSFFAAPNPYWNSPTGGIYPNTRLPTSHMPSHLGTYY
Outline: as §1

ELF1 = ELF1 (Homo sapiens, UniProt P32519 1-619); details: protein: recombinant; tags: N-terminal GST; dsDNA, one strand shown
Sequence of ELF1 (P32519 whole entry): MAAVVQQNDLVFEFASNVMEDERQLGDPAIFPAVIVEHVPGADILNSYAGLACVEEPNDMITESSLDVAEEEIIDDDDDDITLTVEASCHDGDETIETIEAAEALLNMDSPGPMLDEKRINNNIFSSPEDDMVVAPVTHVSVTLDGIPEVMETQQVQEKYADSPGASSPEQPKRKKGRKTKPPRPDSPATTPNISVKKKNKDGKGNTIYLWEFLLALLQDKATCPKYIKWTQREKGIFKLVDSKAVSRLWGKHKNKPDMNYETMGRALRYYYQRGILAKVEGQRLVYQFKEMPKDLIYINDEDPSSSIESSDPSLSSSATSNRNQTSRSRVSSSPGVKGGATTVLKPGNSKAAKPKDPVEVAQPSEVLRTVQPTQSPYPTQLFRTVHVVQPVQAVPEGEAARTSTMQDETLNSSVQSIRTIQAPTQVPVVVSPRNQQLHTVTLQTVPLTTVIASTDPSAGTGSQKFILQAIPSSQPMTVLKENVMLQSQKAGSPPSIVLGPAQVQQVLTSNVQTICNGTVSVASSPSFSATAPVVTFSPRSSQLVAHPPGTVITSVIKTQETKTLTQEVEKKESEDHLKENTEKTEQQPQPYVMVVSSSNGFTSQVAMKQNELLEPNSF
Outline: as §1

EHF = molecular target: T5, EHF (Homo sapiens, UniProt Q9NZC4 1-300); details: protein: recombinant; tags: N-terminal GST; dsDNA, one strand shown
T5 sequence: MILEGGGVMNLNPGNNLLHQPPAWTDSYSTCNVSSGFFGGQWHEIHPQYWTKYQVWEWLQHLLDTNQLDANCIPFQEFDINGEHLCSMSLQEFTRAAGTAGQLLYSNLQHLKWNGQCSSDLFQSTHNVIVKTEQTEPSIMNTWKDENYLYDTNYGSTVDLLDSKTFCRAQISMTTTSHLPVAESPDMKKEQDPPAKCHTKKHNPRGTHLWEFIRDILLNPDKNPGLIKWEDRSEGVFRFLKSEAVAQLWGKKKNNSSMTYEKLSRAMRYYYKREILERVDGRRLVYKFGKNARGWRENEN
Outline: as §1

SPI1 = SPI1 (Homo sapiens, UniProt P17947 1-270); details: protein: recombinant; tags: N-terminal GST; dsDNA, one strand shown
Outline: as §1

SPIB = SPIB (Homo sapiens, UniProt Q01892 1-262); details: protein: recombinant; tags: N-terminal GST; dsDNA, one strand shown
Sequence of SPIB (Q01892 whole entry): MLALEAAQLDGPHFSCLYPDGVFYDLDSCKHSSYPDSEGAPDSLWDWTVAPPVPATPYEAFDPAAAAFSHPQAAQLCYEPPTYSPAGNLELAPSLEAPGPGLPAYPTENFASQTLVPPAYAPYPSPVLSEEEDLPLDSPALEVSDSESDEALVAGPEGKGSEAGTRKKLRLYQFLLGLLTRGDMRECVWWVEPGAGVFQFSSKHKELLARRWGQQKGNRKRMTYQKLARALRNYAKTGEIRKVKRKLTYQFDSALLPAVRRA
Outline: as §1

ELK3 = molecular target: T6, ELK3 (Homo sapiens, UniProt P41970 1-407); details: protein: recombinant; tags: N-terminal GST; dsDNA, one strand shown
T6 sequence: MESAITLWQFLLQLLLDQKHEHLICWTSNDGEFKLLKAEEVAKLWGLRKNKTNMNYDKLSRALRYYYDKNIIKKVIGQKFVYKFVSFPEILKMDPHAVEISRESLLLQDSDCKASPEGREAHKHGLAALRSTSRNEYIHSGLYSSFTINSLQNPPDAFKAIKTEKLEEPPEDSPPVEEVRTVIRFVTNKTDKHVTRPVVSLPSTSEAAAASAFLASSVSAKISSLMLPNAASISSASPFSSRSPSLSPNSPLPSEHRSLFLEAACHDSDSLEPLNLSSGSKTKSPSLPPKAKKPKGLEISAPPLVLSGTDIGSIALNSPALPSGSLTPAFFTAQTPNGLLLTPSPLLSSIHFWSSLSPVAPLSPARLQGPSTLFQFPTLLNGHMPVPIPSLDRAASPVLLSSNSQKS
Outline: as §1

FEV = molecular target: T7, FEV (Homo sapiens, UniProt Q99581 1-238); details: protein: recombinant; tags: N-terminal GST; dsDNA, one strand shown
T7 sequence: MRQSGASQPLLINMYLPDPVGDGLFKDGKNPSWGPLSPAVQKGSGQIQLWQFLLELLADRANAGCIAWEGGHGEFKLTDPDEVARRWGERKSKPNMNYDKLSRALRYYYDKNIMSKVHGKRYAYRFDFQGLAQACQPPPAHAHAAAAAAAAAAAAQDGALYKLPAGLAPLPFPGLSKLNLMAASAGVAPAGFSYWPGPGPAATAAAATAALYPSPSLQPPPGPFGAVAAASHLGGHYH
Outline: as §1

ETV5 = ETV5 (Homo sapiens, UniProt P41161 1-510); details: protein: recombinant; tags: N-terminal GST; dsDNA, one strand shown
Sequence of ETV5 (P41161 whole entry): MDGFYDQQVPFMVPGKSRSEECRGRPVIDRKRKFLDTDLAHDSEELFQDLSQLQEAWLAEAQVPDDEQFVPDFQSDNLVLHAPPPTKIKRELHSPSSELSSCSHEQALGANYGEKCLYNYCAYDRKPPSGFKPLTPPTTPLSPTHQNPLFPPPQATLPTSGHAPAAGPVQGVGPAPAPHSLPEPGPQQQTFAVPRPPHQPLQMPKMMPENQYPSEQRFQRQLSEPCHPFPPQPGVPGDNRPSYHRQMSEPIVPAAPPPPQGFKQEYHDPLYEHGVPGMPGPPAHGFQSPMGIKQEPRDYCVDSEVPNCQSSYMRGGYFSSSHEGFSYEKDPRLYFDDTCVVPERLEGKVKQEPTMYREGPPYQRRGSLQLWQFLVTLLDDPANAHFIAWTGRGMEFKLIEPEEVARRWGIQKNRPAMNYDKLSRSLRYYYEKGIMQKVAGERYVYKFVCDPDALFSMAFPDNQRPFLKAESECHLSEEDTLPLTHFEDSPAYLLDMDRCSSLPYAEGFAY
Outline: as §1

HSF1 = HSF1 (Homo sapiens, UniProt Q00613 1-529); details: protein: recombinant; tags: N-terminal GST; chain copies: 3; dsDNA, one strand shown
Sequence of HSF1 (Q00613 whole entry): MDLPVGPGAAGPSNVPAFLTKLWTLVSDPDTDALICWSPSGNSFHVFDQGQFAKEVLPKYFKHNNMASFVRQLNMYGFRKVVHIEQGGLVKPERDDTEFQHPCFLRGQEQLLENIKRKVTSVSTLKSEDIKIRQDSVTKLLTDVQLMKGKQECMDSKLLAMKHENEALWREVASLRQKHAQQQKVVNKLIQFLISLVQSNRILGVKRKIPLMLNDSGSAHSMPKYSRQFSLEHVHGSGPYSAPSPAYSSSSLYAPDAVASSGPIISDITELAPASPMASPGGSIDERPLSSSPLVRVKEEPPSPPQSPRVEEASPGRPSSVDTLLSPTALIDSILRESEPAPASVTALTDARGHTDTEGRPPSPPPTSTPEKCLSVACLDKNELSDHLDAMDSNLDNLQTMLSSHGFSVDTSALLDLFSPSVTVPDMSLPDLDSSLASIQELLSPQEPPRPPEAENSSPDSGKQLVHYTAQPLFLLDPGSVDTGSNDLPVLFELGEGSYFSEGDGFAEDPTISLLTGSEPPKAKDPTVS
Outline: as §1

SPIC = molecular target: T8, SPIC (Homo sapiens, UniProt Q8N5J4 1-248); details: protein: recombinant; tags: N-terminal GST; dsDNA, one strand shown
T8 sequence: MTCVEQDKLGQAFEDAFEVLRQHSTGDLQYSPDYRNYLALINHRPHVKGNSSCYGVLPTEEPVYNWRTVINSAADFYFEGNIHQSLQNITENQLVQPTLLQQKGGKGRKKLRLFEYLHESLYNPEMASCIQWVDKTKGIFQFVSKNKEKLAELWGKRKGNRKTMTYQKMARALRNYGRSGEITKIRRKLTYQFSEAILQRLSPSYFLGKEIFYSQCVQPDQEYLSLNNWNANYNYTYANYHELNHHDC
Outline: as §1

ELF4 = ELF4 (Homo sapiens, UniProt Q99607 1-663); details: protein: recombinant; tags: N-terminal GST; dsDNA, one strand shown
Sequence of ELF4 (Q99607 whole entry): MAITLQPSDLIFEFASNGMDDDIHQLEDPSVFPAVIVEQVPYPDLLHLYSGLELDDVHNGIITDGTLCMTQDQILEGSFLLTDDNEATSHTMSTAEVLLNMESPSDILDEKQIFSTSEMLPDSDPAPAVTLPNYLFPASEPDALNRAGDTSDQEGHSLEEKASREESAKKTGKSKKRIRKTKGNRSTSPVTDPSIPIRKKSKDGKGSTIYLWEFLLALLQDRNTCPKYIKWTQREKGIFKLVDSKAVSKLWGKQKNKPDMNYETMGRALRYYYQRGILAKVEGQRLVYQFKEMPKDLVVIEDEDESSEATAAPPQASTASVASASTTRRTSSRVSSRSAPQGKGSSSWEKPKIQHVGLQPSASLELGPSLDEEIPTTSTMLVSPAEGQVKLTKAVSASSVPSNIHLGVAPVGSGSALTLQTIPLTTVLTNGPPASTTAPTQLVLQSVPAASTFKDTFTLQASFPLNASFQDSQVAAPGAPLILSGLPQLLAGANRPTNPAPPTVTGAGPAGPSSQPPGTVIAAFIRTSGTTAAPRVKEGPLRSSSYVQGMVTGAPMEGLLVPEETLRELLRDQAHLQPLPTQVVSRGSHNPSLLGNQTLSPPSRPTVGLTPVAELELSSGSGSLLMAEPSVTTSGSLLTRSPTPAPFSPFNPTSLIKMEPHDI
Outline: as §1

ELK4 = molecular target: T9, ELK4 (Homo sapiens, UniProt P28324-2 1-405); details: protein: recombinant; tags: N-terminal GST; dsDNA, one strand shown
T9 sequence: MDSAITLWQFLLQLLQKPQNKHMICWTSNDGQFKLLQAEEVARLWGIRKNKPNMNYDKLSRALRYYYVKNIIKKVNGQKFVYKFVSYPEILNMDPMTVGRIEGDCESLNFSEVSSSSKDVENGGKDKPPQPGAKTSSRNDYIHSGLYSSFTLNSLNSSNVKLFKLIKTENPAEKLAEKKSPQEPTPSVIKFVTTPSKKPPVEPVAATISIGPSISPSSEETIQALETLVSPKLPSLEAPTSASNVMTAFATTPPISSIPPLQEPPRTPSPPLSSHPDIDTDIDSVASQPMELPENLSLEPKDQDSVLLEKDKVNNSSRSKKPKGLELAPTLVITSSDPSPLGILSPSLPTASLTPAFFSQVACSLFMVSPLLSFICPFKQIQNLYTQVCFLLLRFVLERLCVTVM
Outline: as §1

ETV2 = molecular target: T10, ETV2 (Homo sapiens, UniProt O00321 1-342); details: protein: recombinant; tags: N-terminal GST; dsDNA, one strand shown
T10 sequence: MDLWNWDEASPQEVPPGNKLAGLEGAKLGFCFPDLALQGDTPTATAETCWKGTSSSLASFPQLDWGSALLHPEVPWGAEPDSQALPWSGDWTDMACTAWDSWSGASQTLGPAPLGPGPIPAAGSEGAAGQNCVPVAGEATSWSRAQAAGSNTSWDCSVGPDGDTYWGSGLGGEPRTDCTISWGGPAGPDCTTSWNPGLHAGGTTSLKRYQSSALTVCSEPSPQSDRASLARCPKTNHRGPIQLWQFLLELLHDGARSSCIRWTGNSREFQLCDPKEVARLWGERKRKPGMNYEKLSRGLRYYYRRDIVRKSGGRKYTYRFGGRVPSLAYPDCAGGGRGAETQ
Outline: as §1

ELF3 = molecular target: T11, ELF3 (Homo sapiens, UniProt P78545 1-371); details: protein: recombinant; tags: N-terminal GST; dsDNA, one strand shown
T11 sequence: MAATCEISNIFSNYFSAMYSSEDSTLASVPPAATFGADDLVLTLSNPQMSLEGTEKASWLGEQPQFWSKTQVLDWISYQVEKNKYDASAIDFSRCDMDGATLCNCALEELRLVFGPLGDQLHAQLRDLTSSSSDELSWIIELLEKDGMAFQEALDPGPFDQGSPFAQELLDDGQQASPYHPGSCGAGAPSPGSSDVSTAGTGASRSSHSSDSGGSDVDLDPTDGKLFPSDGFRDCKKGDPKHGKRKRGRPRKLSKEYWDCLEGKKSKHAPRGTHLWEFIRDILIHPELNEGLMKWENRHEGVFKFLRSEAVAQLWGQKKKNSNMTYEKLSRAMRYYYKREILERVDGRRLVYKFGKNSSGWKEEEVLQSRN
Outline: as §1

CRX = CRX (Homo sapiens, UniProt O43186 1-299); details: protein: recombinant; tags: N-terminal GST; dsDNA, one strand shown
Sequence of CRX (O43186 whole entry): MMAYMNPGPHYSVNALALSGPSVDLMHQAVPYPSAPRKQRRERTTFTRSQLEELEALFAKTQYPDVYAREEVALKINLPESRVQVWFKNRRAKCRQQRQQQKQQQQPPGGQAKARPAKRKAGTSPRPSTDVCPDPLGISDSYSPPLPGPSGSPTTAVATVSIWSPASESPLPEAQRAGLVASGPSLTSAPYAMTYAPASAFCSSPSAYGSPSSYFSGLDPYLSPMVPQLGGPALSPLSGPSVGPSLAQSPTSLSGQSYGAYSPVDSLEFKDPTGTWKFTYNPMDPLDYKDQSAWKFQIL
Outline: as §1

ETV1 = ETV1 (Homo sapiens, UniProt P50549 1-477); details: protein: recombinant; tags: N-terminal GST; dsDNA, one strand shown
Sequence of ETV1 (P50549 whole entry): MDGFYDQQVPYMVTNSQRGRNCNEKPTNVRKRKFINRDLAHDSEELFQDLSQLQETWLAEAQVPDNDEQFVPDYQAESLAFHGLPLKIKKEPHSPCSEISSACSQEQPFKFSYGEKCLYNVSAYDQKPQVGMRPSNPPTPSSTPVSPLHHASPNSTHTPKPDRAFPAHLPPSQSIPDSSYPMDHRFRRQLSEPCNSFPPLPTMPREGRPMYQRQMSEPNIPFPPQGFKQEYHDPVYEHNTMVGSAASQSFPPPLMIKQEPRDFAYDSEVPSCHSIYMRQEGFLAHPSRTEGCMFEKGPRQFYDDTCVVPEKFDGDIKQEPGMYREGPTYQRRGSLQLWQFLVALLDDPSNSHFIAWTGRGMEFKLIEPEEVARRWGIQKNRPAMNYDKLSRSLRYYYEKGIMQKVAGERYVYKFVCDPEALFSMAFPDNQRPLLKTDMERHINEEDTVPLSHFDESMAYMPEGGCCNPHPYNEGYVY
Outline: as §1

Which binding signal (FLI1) does the source give for CCAATA here?
The binding signal was 1.24 fold enrichment (6-mer frequency, TF over GST control).

What about the binding signal (ELK1) of the same sequence?
Its binding signal is 1.17 fold enrichment (6-mer frequency, TF over GST control).

And the binding signal (GABPA)?
The binding signal was 1.25 fold enrichment (6-mer frequency, TF over GST control).

What about the binding signal (ERG) of the same sequence?
Its binding signal is 1.26 fold enrichment (6-mer frequency, TF over GST control).

What about the binding signal (ELF1) of the same sequence?
Its binding signal is 1.25 fold enrichment (6-mer frequency, TF over GST control).

What about the binding signal (EHF) of the same sequence?
Its binding signal is 1.25 fold enrichment (6-mer frequency, TF over GST control).

And the binding signal (SPI1)?
The binding signal was 1.2 fold enrichment (6-mer frequency, TF over GST control).

And the binding signal (SPIB)?
The binding signal was 1.24 fold enrichment (6-mer frequency, TF over GST control).

And the binding signal (ELK3)?
Its binding signal is 1.28 fold enrichment (6-mer frequency, TF over GST control).

What about the binding signal (FEV) of the same sequence?
Its binding signal is 1.19 fold enrichment (6-mer frequency, TF over GST control).

What about the binding signal (ETV5) of the same sequence?
The binding signal was 1.29 fold enrichment (6-mer frequency, TF over GST control).

And the binding signal (HSF1)?
Its binding signal is 1.12 fold enrichment (6-mer frequency, TF over GST control).

And the binding signal (SPIC)?
Its binding signal is 1.18 fold enrichment (6-mer frequency, TF over GST control).

And the binding signal (ELF4)?
Its binding signal is 1.29 fold enrichment (6-mer frequency, TF over GST control).

What about the binding signal (ELK4) of the same sequence?
Its binding signal is 1.23 fold enrichment (6-mer frequency, TF over GST control).

And the binding signal (ETV2)?
Its binding signal is 1.09 fold enrichment (6-mer frequency, TF over GST control).

What about the binding signal (ELF3) of the same sequence?
The binding signal was 1.25 fold enrichment (6-mer frequency, TF over GST control).

What about the binding signal (CRX) of the same sequence?
Its binding signal is 1.22 fold enrichment (6-mer frequency, TF over GST control).

And the binding signal (ETV1)?
Its binding signal is 1.21 fold enrichment (6-mer frequency, TF over GST control).
